B2AR arrestin: agonists driving beta-arrestin recruitment to human beta2-adrenergic receptor; beta-arrestin recruitment to beta2AR, cell-based reporter; Potency, µM (doses to about 46.1 µM), inactives show top-dose activation, actives largely listed as activators; P07550; 0.02% of 330,000 active;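 further: potency means the concentration at half of the fitted maximal effect; 0% = DMSO controls and full agonism = EC100 isoproterenol or metaproterenol; nearly all actives have a fitted effect of over 65% in size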
Target sequence (P07550 whole entry, looked up): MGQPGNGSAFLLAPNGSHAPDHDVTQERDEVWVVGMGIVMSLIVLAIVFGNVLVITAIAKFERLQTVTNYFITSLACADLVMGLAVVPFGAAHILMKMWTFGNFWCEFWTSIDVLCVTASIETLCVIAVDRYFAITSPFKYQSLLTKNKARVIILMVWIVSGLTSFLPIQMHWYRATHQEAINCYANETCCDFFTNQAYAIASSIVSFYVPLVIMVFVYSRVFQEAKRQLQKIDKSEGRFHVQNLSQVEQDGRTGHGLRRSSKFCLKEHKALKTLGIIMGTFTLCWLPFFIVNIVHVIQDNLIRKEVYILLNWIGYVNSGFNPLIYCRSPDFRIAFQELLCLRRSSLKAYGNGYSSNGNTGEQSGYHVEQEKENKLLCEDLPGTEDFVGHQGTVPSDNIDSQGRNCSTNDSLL
D3 ag: agonists of human D3 dopamine receptor; 0.58% of 410,000 active; AID 652048; D3R DiscoveRx beta-arrestin cells, luminescence, 90 min; max activation, %; in the data active means max activation above about 30%; further: 0% is about no effect
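Agonist mode: compounds and dopamine controls were applied to plated cells for 90 min at 37 degrees C after an overnight attachment at 1500 cells/well. Luminescent read-out followed 30 - 60 minutes at room temperature with DiscoveRx detection reagent.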
PTHR1 agonist: agonists of human PTHR1 parathyroid hormone receptor; HEK293 GP2 PTHR1 cells, GloSensor cAMP luminescence, 1 h; 0.075% of 410,000 active; Potency, µM (doses to about 115 µM), inactives show at the top dose activation, hits mostly activators; Q03431; further: potency means the concentration at half of the fitted maximal effect; nearly all actives have a fitted effect of over 55% in size
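HEK-293-derived GP2 cells expressing PTHR1 and a GloSensor cAMP reporter, 3,000/well, plated overnight, given luciferin plus IBMX (each 0.5 mM as added) for 1 h at 37 °C, then compound for 1 h at 37 °C. Luminescence was read after 15 min at room temperature.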
D3 antag: D3 dopamine receptor (human) antagonism. D3R cells, DiscoveRx beta-arrestin luminescence, antagonist mode; active compounds read low. max response, negative = inhibition, %. 2.5% of 360,000 active. AID 652054. P35462; in the data active means max response below about -50%; inconclusive means no clear call, values can overlap the other calls; further: on the % scale 0 is the no-effect control and ±100 the full control effect
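Cells expressing the human receptor were seeded at 1500 cells/well, incubated overnight at 37 degrees C in 5% CO2, then exposed to library compounds with dopamine controls for 90 minutes at 37 degrees C before luminescent detection.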
BRCA1 expr act: activators of BRCA1 expression; Potency, µM (titrated, usually from 46.1 µM), for inactives: at the highest dose activation, hits mostly activators; 1.1% of 380,000 active; MCF7-BRCA1-FFLuc reporter, luminescence, 48 h; response scale: scaled: vehicle 0%, 10 µM genistein 100%; further: potency means the concentration at half of the fitted maximal effect; nearly all actives have a fitted effect of over 80% in size
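Quantitative HTS in MCF7 cells stably reporting BRCA1 expression via firefly luciferase. Compound treatment lasts 48 h at 37 °C in phenol-red free MEM. Activation is expressed relative to genistein at 10 microM and DMSO.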
RGS4 inhibitor: inhibitors of human regulator of G protein signaling 4. Transcreener GDP fluorescence polarization, RGS4-accelerated GTP hydrolysis. Potency, µM (doses to about 114 µM), without a hit: top-dose activity change, negative = inhibition, hits mostly inhibitors. 0.039% of 390,000 active; further: potency means the concentration at half of the fitted maximal effect; on the % scale 0 is the no-effect control and ±100 the full control effect; nearly all actives have a fitted effect of over 75% in size
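MLSMR compounds (23 nl, pin-transferred) preincubated 10 min at room temperature with a 500nM (2x) first reagent, then RGS4 at 900nM (2x) plus Transcreener GDP mix added; fluorescence polarization (620/688 nm) read before and after 90 min at 30 °C.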
Numbers without * were called inactive; i = inactive; ? = inconclusive; / = no result shown; [ ] = dose if it differs, or a comment. Sampled rows, rich in hits. Any-hit rate of the full collection: about 3.7%. Unless noted, the call rests on the fitted dose curve; in most records, active means well fitted curve in the direction sought with a large enough effect; inconclusive means small, poorly fitted or top-dose-only effect, or another doubt; inactive means no such curve, though single readings can be large; an effect the other way counts as inactive or inconclusive.

SMILES | B2AR arrestin | D3 ag | PTHR1 agonist | D3 antag | BRCA1 expr act | RGS4 inhibitor
COC(=O)c1sc2nc3c(cc2c1N)CCCC3 | -1% | 2 | -26% | -4 | ? | 13%
O=C(CN(C(=O)CCC(=O)Nc1ccccn1)c1cccc(F)c1)NCc1ccc(F)cc1 | 0% | 32* | i | 0 | -37% | -16%
COc1ccc(C(=O)N2CCN(C3CCCCC3)CC2)c(OC)c1 | 0% | -2 | i | -86* | -11% | 24%
CC(=O)c1ccc(S(=O)(=O)Nc2ccc(C(=O)N(C)CC(=O)Nc3cccc(C)c3C)cc2)cc1 | -1% | -10 | -1% | -15 | -1% | -24%
CN(CC(=O)N1CCCCCC1)S(=O)(=O)c1ccc(F)cc1 | 0% | 14 | -5% | 16 | 10µM* | 4%
c1ccc(OCCOc2ncnc3ccccc23)cc1 | 0% | 3 | i | -8 | 10µM* | -9%
COc1ccc(C(=O)NCCSCc2ccccc2)cc1OC | 0% | 11 | -3% | -51* | -11% | -4%
O=C(NN1CCCCC1)NN1CCCCC1 | / | 1 | -20% | -19 | -12% | /
CCc1ccc(CN2CCN(C(=O)c3cccc(OC)c3OC)CC2)cc1 | 0% | 2 | -29% | -57* | -28% | 13%
COc1cc(COCC(O)CN2CCc3ccccc3C2)cc(OC)c1OC (stereo unspecified) | 1% | -10 | -24% | -85* | -18% | -7%
COc1ccc(C)cc1-n1c(SCC(=O)N2CCOCC2)nc2ccccc2c1=O | / | -1 | -20% | -3 | 4% | /
CCCCC[C@@H](C)N1C[C@H](COCc2ccccc2)Oc2cc(N3CC[C@@H](O)C3)ccc2S1(=O)=O | / | -3 | -44% | -17 | -37% | /
COc1ccc(NC(=O)c2ccco2)c([N+](=O)[O-])c1 | -1% | 0 | -10% | -1 | ? | 18%
CC(C)(C)N(Cc1cc2ccccc2[nH]c1=O)C(=O)c1cccc([N+](=O)[O-])c1 | 0% | 47* | -49% | -17 | 9% | 17%
Cc1ccc(C(=O)N2[C@@H]3CN(C)C(=O)[C@@]2(C)[C@H]2C(=O)N(Cc4ccccc4)C(=O)[C@@H]32)cc1 | / | 32* | i | 12 | -7% | -3%
CSc1sccc1/C=N/NC(=O)c1ccncc1 | -1% | 1 | i | 11 | -65% | -6%
C/C1=C2N=C(/C=C3N=C(/C(C)=C4\[N-]C(C(CC(N)=O)C4(C)CCC(=O)NCC(C)OP(=O)([O-])OC4C(CO)OC(n5cnc6cc(C)c(C)cc65)C4O)C4(C)N=C1C(CCC(N)=O)C4(C)CC(N)=O)C(CCC(N)=O)C\3(C)C)C(CCC(N)=O)C/2(C)CC(N)=O.[CH3-].[Co+3] (stereo unspecified) | / | -6 | / | / | / | /
COc1ccc(-c2ccc(C)cc2)cc1C1C2C=CCCC2(C)C(=O)N1Cc1ccccc1 (stereo unspecified) | / | / | / | / | / | 1%
CCCOc1cccn2c(N(C)C(=O)c3ccccc3F)c(CC)nc12 | / | -9 | i | -72* | 0% | /
Cc1onc(-c2c(F)cccc2Cl)c1C(=O)OCC(=O)Nc1cccc(S(=O)(=O)N(C)C)c1 | / | -26 | -40% | -97* | -40% | -45%
C[Si](C)(C)O[Si](C)(C)C | / | 3 | / | / | / | /
Oc1cc2c(cc1O)C(c1ccccc1)CNCC2 (stereo unspecified) | / | 3 | -24% | 12 | 4% | 14%[56.9 µM]
COc1ccc(CN2CCNC(=O)C2CC(=O)NC2CCCCCCC2)cc1C (stereo unspecified) | -1% | -3 | i | 0 | -1% | 6%
OC(C#CCN1CCCCC1)(c1ccccc1)c1ccccc1 | 0% | -22 | -31% | -79* | 6% | -22%
Cc1cccc(C)c1-n1nnnc1C(c1ccccc1)N1CCN(C/C=C/c2ccccc2)CC1 (stereo unspecified) | / | -26 | -1% | -133* | -39% | /
O=C(CN1CCCC1)Nc1ccccc1Cl | 0% | 0 | i | ? | 0% | -1%
CCN1CCN(C(=O)c2cc3ccc(OC)cc3[nH]2)CC1 | 0% | -1 | i | 3 | 11µM* | -10%
